Only a selection was taken, and hits are over-represented in it overall.
Dicer inh – blocks human Dicer maturation of pre-miR-21. AID 1347074. Q9UPY3. 6% of 47,000 active. z-score at 25 µM. cat-ELCCA pre-miR-21 Dicer processing, chemiluminescence; stronger effect = higher value; in the data active = z-score above about 3, passing the limit was not always enough;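 also: higher signal means more uncleaved substrate so more Dicer inhibition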
Numbers stand for hits; - = inactive.

SMILES	Dicer inh
COC(=O)c1csc2c(C(F)(F)F)cc(N3CCN(S(=O)(=O)c4ccc(Cl)cc4)CC3)nc12	-
Oc1c(C(Nc2ccccc2Cl)c2ccccn2)ccc2cccnc12 (stereo not given)	-
C=CCN1C(=O)NC2C1N(S(C)(=O)=O)CCN2S(C)(=O)=O (stereo not given)	5.8
CCCCCCSc1s[nH]c(=O)c1C#N	-
O=C1C(Oc2ccc(Cl)cc2)C(c2ccc3c(c2)OCO3)N1CC1CCCO1 (stereo not given)	-
Cc1c(Cc2c(F)cccc2Cl)c(=O)oc2cc(OC(=O)c3ccco3)ccc12	-
CC(C)(ONC(=O)Nc1ccccc1Cl)C(=O)O	-
NC(=O)c1sc(-c2ccc(Cl)cc2)cc1NS(=O)(=O)c1cc(C(F)(F)F)cc(C(F)(F)F)c1	3.7
O=C(C1Sc2nnc(-c3ccccc3)n2NC1c1ccc(Cl)cc1)N1CCCCC1 (stereo not given)	-
CCc1nc(SCC(N)=O)n[nH]1	-
Cc1nnsc1-c1onc(C)c1-c1nc(-c2ccc([N+](=O)[O-])s2)no1	-
CCOC(=O)c1ccc(N)c(N)c1	3.4
CCOc1ccc(OCC)c2sc(C)nc12	3.2
CCn1c(SCC(=O)c2ccccc2)nc2sc3c(c2c1=O)CC(C)(C)OC3	-
COc1ccccc1OCC(=O)O	-
c1ccc(-c2nnc3sc(-c4cccs4)nn23)cc1	-
O=[N+]([O-])c1ccc(CNc2nc(NCc3cccc(C(F)(F)F)c3)nc3nc[nH]c23)cc1	-
CCOC(=O)C1CCN(C(=O)c2cncc(-c3cccs3)c2)CC1	-
Cc1nn(C)cc1CNC(=O)c1cnn2c1NC(c1ccc(Br)cc1)CC2C(F)(F)F (stereo not given)	-
S=C(NCCc1ccccc1)N/N=C/c1ccccc1Cl	-
N#Cc1c(NC(=O)c2ccc(Cn3cc(Cl)cn3)cc2)sc2c1CCCC2	-
O=C(Oc1cccc(Br)c1)c1ccco1	-
CCCCOc1ccc(-c2nnc(N)s2)cc1	-
COc1ccc(NC(=O)c2cccc3c2-c2ccc(I)cc2C3)cc1	-
O=C(NCc1csc2ccccc12)C1CC1	-
SMILES	Dicer inh
Cc1occc1-c1nnc(SCCC(=O)O)o1	-
CC(C)CCC(O)(CCN1CCCCC1)c1ccccc1 (stereo not given)	-
Cn1cc(/C(N)=N/OC(=O)c2ccc(Cl)cc2)c(=O)n(Cc2ccccc2)c1=O	-
Cc1sc(N)c(C(=O)c2cccs2)c1C	-
CC1S/C(=N\C(=O)Nc2ccc(Cl)cc2)NC1=O (stereo not given)	-
COc1ccc(/C=C2/N=C(c3ccccc3)N(Cc3ccc(F)cc3)C2=O)cc1	3.9
COc1ccc2c(c1)CCC1C2=NN(C)C1c1ccc(C(F)(F)F)cc1 (stereo not given)	-
Cc1cc(O)cc(=O)n1Cc1ccc2c(c1)OCO2	-
O=C(CSc1n[nH]c(=O)n1-c1ccc(OCc2ccccc2)cc1)c1ccc(C(F)(F)F)cc1	-
CCn1cc(C(=O)O)c(=O)c2cc(F)c(N3CCNCC3)cc21	-
FC(F)(F)c1ccnc(N/N=C/c2ccc(Cl)cc2Cl)n1	-
Cc1ccc(Cl)cc1NCN1C(=O)CNC1=S	-
COc1cc(C(=O)NNC(=O)c2cc(Cl)cc(Cl)c2)c(-n2c(C)ccc2C)cc1OC	-
Cc1onc(-c2c(Cl)cccc2Cl)c1NC(=O)N1CCCN2C(=O)c3ccccc3C12 (stereo not given)	-
Cc1c(S(=O)(=O)N2CCN(C3c4ccccc4-c4ccccc43)CC2)sc2ccc(Cl)cc12	-
COc1ccc(COC(=O)C2=C(C)NC3=C(C(=O)CC(C)(C)C3)C2c2ccc(SC)cc2)cc1 (stereo not given)	-
O=C(O)/C=C/C(=O)NNC(=O)c1sc2ccccc2c1Cl	-
O=C(Nc1ccc(Cl)cc1)OC1CCSC1 (stereo not given)	-
CC1=C(C(=O)OCCOC(C)C)C(c2coc3ccc(C)cc3c2=O)C2=C(CCCC2=O)N1 (stereo not given)	7.16
CCCC1=C(C(=O)OCC)C(c2ccc(O)cc2)n2c(nc3ccccc32)N1 (stereo not given)	3.6
O=c1oc(-c2ccc(Cl)c(Cl)c2)nn1-c1cccc(C(F)(F)F)n1	-
CC(=O)c1c(-c2cccs2)nn(-c2ccc([N+](=O)[O-])cc2)c1C	-
O[C@@H]1C2C3CC4C5C3C1C(c1ccccc1)(C42)[C@H]5O (stereo not given in full)	-
COc1ccc(C2SCCN2S(=O)(=O)c2ccc(Br)cc2)cc1 (stereo not given)	3.67
COc1cc(/C=C/C(=O)NCC(=O)O)cc(Br)c1OC	-
SMILES	Dicer inh
CC(C)(C)C1=CC(O)n2c(nc3ccccc32)S1 (stereo not given)	-
COC(=O)/C=C(/Sc1cc(C)c(Cl)cc1C)C(=O)OC	-
COc1ccc(OC)c(NC(=O)CCC(=O)O)c1	5
COC(=O)c1ccc(C2Nn3c(C)nnc3SC2C(=O)Nc2cc(C)ccc2C)cc1 (stereo not given)	-
N/C(Cc1cc(Cl)cc(Cl)c1)=N\O	-
Cc1nc(C(F)(F)F)ccc1C(=O)N1CCN(C(c2ccccc2)c2ccccc2)CC1	-
Cn1c(=O)oc2cc(S(=O)(=O)Nc3ccc(O)cc3)ccc21	-
COc1cc(Cl)c(C(F)(F)F)cc1NC(=O)c1ccccc1Cl	-
CCN(CC)CCSc1nc(O)c(C(C)C)c(=O)[nH]1	4.2
